According to PubChem BioAssay (NCATS):
Results filed as inconclusive are left out. Entries that show only a call come without a potency. Activity calls are given as the source filed them. Calls come from the whole dose curve; as a rule, active = well fitted inhibition curve with a large enough effect; inconclusive = small, poorly fitted or top-dose-only effect; inactive = flat fitted curve, though single readings scatter.

What was measured:
Experiment in all cases: qHTS profiling for inhibitors of Plasmodium falciparum proliferation (AID 504749); note: nearly all actives have a fitted effect of over 60% in size
Settings in all cases: P. falciparum in erythrocytes, SYBR Green DNA, 72 h; series mostly up to 28.7 µM
[1] = system: CP215
Summary of the method: (§1)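 In a 72 h erythrocytic culture (37 C, humidified, 5% CO2) at 2.5% hematocrit and 0.3% starting parasitemia, compounds were tested; SYBR Green I in detergent lysis buffer stained parasite DNA overnight.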

[2] = system: CP217
Summary of the method: as §1

[3] = system: CP237
Summary of the method: as §1

[4] = system: CP238
Summary of the method: as §1

[5] = system: CP247
Summary of the method: as §1

[6] = system: CP250
Summary of the method: as §1

[7] = system: CP252
Summary of the method: as §1

[8] = system: CP256
Summary of the method: as §1

[9] = system: CP260
Summary of the method: as §1

[10] = system: CP262
Summary of the method: as §1

[11] = system: CP265
Summary of the method: as §1

[12] = system: CP266
Summary of the method: as §1

[13] = system: CP268
Summary of the method: as §1

[14] = system: CP269
Summary of the method: as §1

[15] = system: CP286
Summary of the method: as §1

[16] = system: CP291
Summary of the method: as §1

[17] = system: CP297
Summary of the method: as §1

[18] = system: CP305
Summary of the method: as §1

[19] = system: CP315
Summary of the method: as §1

[20] = system: CP325
Summary of the method: as §1
Potency is the fitted concentration of half-maximal effect.

SMILES	Potency [1]	Potency [2]	Potency [3]	Potency [4]	Potency [5]	Potency [6]	Potency [7]	Potency [8]	Potency [9]	Potency [10]	Potency [11]	Potency [12]	Potency [13]	Potency [14]	Potency [15]	Potency [16]	Potency [17]	Potency [18]	Potency [19]	Potency [20]
Cn1c(=O)c2[nH]cnc2n(C)c1=O	inactive	inactive	inactive	inactive	inactive	inactive	inactive	inactive	inactive	inactive	inactive	inactive	inactive	inactive	inactive	inactive	inactive	inactive	inactive	inactive
CN(C)CCCN1c2ccccc2CCc2ccc(Cl)cc21	–	–	–	inactive	inactive	inactive	inactive	–	–	–	inactive	–	inactive	–	–	–	–	inactive	inactive	inactive
Nc1c2c(nc3ccccc13)CCCC2	–	inactive	–	inactive	–	inactive	inactive	–	–	–	–	inactive	–	–	–	–	–	–	inactive	–
COc1cc2c(c(OC)c1OC)-c1ccc(OC)c(=O)cc1[C@@H](NC(C)=O)CC2	–	inactive	inactive	inactive	inactive	inactive	inactive	inactive	inactive	inactive	inactive	inactive	inactive	inactive	inactive	inactive	inactive	inactive	inactive	inactive
CN(Cc1cnc2nc(N)nc(N)c2n1)c1ccc(C(=O)N[C@@H](CCC(=O)O)C(=O)O)cc1	inactive	–	0.1 µM (active)	–	–	0.178 µM (active)	inactive	–	0.158 µM (active)	inactive	–	inactive	inactive	inactive	0.158 µM (active)	inactive	inactive	inactive	inactive	inactive
Clc1ccc(C(c2ccccc2Cl)C(Cl)Cl)cc1 (stereo unspecified)	–	inactive	inactive	inactive	inactive	inactive	inactive	inactive	–	inactive	inactive	inactive	–	inactive	–	inactive	–	–	inactive	inactive
COc1ccccc1OCCNCC(O)COc1cccc2[nH]c3ccccc3c12 (stereo unspecified)	–	–	12.6 µM (active)	–	–	–	–	11.2 µM (active)	–	–	8.91 µM (active)	inactive	–	–	10 µM (active)	–	inactive	inactive	inactive	inactive
O=C1c2c(O)ccc(O)c2C(=O)c2c(NCCNCCO)ccc(NCCNCCO)c21	6.42 µM (active)	3.55 µM (active)	1.26 µM (active)	3.16 µM (active)	3.16 µM (active)	3.16 µM (active)	3.16 µM (active)	–	1 µM (active)	–	–	5.1 µM (active)	7.21 µM (active)	7.21 µM (active)	1.12 µM (active)	6.42 µM (active)	6.42 µM (active)	5.1 µM (active)	6.42 µM (active)	–
CNCCCC12CCC(c3ccccc31)c1ccccc12	inactive	inactive	–	inactive	inactive	inactive	inactive	inactive	–	inactive	–	inactive	inactive	–	–	–	–	inactive	inactive	inactive
O=C1N(c2ccccc2)c2ccccc2C1(Cc1ccncc1)Cc1ccncc1	inactive	inactive	–	inactive	inactive	inactive	inactive	inactive	inactive	inactive	inactive	inactive	inactive	inactive	inactive	inactive	–	inactive	inactive	inactive
CC1(CN2CCC(n3c(=O)[nH]c4ccccc43)CC2)OCc2ccccc2-n2cccc21 (stereo unspecified)	–	–	–	–	–	–	–	–	–	inactive	–	inactive	–	–	–	–	–	–	inactive	inactive
CCOC(=O)Nc1ccc(NCc2ccc(F)cc2)nc1N	–	10 µM (active)	10 µM (active)	–	12.6 µM (active)	–	8.91 µM (active)	10 µM (active)	11.2 µM (active)	12 µM (active)	11.2 µM (active)	–	–	–	8.91 µM (active)	–	–	–	–	–
O=c1c(O)c(-c2ccc(O)c(O)c2)oc2cc(O)cc(O)c12	13.5 µM (active)	–	–	–	7.08 µM (active)	–	–	–	–	–	–	inactive	–	–	11.2 µM (active)	–	–	–	–	–
COC(=O)Nc1nc2ccc(C(=O)c3cccs3)cc2[nH]1	inactive	inactive	inactive	inactive	inactive	inactive	inactive	inactive	–	inactive	inactive	inactive	inactive	inactive	inactive	inactive	inactive	inactive	inactive	inactive
COc1ccc(CCN(C)CCCC(C#N)(c2ccc(OC)c(OC)c2)C(C)C)cc1OC (stereo unspecified)	–	inactive	–	inactive	inactive	inactive	inactive	inactive	–	inactive	inactive	–	inactive	–	inactive	–	inactive	–	–	inactive
Cc1ccc(-c2cc(C(F)(F)F)nn2-c2ccc(S(N)(=O)=O)cc2)cc1	13.5 µM (active)	–	–	inactive	–	–	–	–	–	–	–	–	–	–	8.91 µM (active)	–	–	–	–	–
CN1CCC(=C2c3ccccc3CC(=O)c3sccc32)CC1	–	–	–	–	–	inactive	inactive	–	–	inactive	10 µM (active)	inactive	–	–	inactive	–	–	–	inactive	–
OCCN1CCN(CCCN2c3ccccc3Sc3ccc(C(F)(F)F)cc32)CC1	13.5 µM (active)	10 µM (active)	12.6 µM (active)	8.91 µM (active)	11.2 µM (active)	12.6 µM (active)	10 µM (active)	3.16 µM (active)	7.94 µM (active)	5.36 µM (active)	11.2 µM (active)	–	13.5 µM (active)	6.01 µM (active)	2.51 µM (active)	8.49 µM (active)	–	9.53 µM (active)	12 µM (active)	6.75 µM (active)
CCCCc1oc2ccccc2c1C(=O)c1cc(I)c(OCCN(CC)CC)c(I)c1	15.1 µM (active)	5.62 µM (active)	7.08 µM (active)	7.94 µM (active)	8.91 µM (active)	7.94 µM (active)	11.2 µM (active)	12.6 µM (active)	3.98 µM (active)	–	7.08 µM (active)	inactive	–	–	11.2 µM (active)	–	–	–	inactive	–
CN(CCOc1ccc(NS(C)(=O)=O)cc1)CCc1ccc(NS(C)(=O)=O)cc1	–	inactive	inactive	inactive	inactive	inactive	inactive	inactive	inactive	inactive	inactive	inactive	inactive	inactive	inactive	inactive	–	inactive	inactive	inactive
